According to ChEMBL document CHEMBL3433997, “St. Jude Leishmania screening dataset” (2016):
Values joined by “and” are separate entries in the source; they are usually repeats but may differ in a detail not shown here. Identical values can stand only once.

These molecules were tested against Hexose transporter 1 (Plasmodium falciparum) (UniProt O97467) (assay: ST_JUDE_LEISH: Cytotoxicity at 2uM final concentration against transgenic Leishmania Mexicana promastigotes LmPfHT that are glucose transport deficient and complemented with the Plasmodium falciparum hexose transporter. Activity is measured by DNA content using SYBR green in vitro).
Assay type: functional

Structure (SMILES) | inhibition
O=C(CC1CCCC1)N(CC1CCN(Cc2ccc(C(F)(F)F)cc2)CC1)c1ccc(N2CCOCC2)c(F)c1 | 10.9%
Cc1cccc(C(=O)Nc2ccnc(N(C)C3CCN(Cc4cccc(O)c4)CC3)c2)c1 | 1.84%
O=C(c1cc(C(F)(F)F)cc(C(F)(F)F)c1)N1CCC(CCN2CCC3(CC2)C(=O)NCN3c2ccccc2)CC1Cc1ccc(Cl)c(Cl)c1 (stereo not drawn) | 10.7%
O=C(CCc1ccco1)NC1CCN(CC2(c3ccc(Cl)cc3)CCC2)CC1 | 8.13%
O=C(/C=C/C=C/c1ccccc1)NC1CCC(CN2CCC(c3c[nH]c4ccccc34)CC2)CC1 (stereo not drawn) | 0.67%
COc1cccc(C(=O)C2CC2CN2CC=C(c3c[nH]c4cccc(Br)c34)CC2)c1 (stereo not drawn) | 1.08%
CC(=O)Nc1ccc(CN2CCC(N(C)c3cc(NC(=O)c4cccs4)ccn3)CC2)cc1 | 0.83%
COc1ccc(C(=O)C2CC2CN2CC=C(c3c[nH]c4ccc(OC)nc34)CC2)cc1 (stereo not drawn) | -1.74%
Cc1[nH]c2ccc([N+](=O)[O-])cc2c1C1=CCN(C)CC1 | 1.63%
Cc1nc2ccccc2n1C1CC2CCC(C1)N2Cc1nccn1-c1ccccc1 (stereo not drawn) | 3.24%
O=C(Nc1ccc(CN2CCC(c3c[nH]c4ccc(O)cc34)CC2)cc1)c1ccc(-c2ccccc2)cc1 | 3.85%
COC(=O)C(C)(C)c1ccc(CC(C)NCC(O)c2cccc(C(F)(F)F)c2)cc1 (stereo not drawn) | 6.92%
Cc1[nH]c2cc(Cl)ccc2c1C1=CCN(CCCCC2(C)C(=O)Nc3c(F)cccc32)CC1 (stereo not drawn) | 0.61%
S=C(NCC1CCCCC1)NC1CCC(CN2CCC(c3c[nH]c4ccccc34)CC2)CC1 (stereo not drawn) | 3.66%
Cc1ccc(-n2nc(C)c3c2NC(=O)CSC3c2ccsc2)cc1 (stereo not drawn) | 13.5%
CC1(C)CCCN(C(=O)Cc2ccc3c(c2)CCCC3)C1CN1CC=CC1 (stereo not drawn) | 8.82%
CC[C@H]1CN2CC[C@H]1C[C@@H]2[C@@H](OC(=O)c1ccc(Cl)cc1)c1ccnc2ccc(OC)cc12 | 0.13%
O=C(C=Cc1ccccc1C(F)(F)F)NC1CCC(CN2CCC(c3c[nH]c4ccccc34)CC2)CC1 (stereo not drawn) | 5.1% and 5.78%
CN1CC=C(c2csc3ccc(NC(=O)Nc4ccc(-c5ccncc5)c(Cl)c4)cc23)CC1 | -0.33%
Oc1ccc(CN2CCN(CCOC(c3ccccc3)c3ccccc3)CC2)cc1Cl | 3.98%

Structure (SMILES) | inhibition
CC[C@H]1CN2CC[C@@H]1C[C@H]2[C@H](O)c1cc(N2CCC(C(N)=O)CC2)nc2ccc(OC)cc12 | 7.92%
CCC(C)CN1CCC(N(C)c2cc(NC(=O)c3cccc(C)c3)ccn2)CC1 (stereo not drawn) | 1.14%
CC(Cc1ccc(OCCOc2ccccc2)cc1)NCC(O)c1cccc(Cl)c1 (stereo not drawn) | 1.43%
COc1cc(/C=C/C(=O)NC2CCC(CN3CCC(c4c[nH]c5ccccc45)CC3)CC2)ccc1O (stereo not drawn) | 1.97% and 2.79%
COC(=O)/C=C/c1ccc(CC(C)NCC(O)c2cccc(Br)c2)cc1 (stereo not drawn) | 0.16%
CC(Cc1ccc(OCCCCOc2ccccc2)cc1)NCCC1CCCN1C (stereo not drawn) | 97.7%
CN(C)c1cccc(CCNCCc2c[nH]c3ccc(Cl)cc23)c1 | 4.45%
Cc1[nH]c2ccccc2c1C1=CCN(CC2CC2C(=O)c2ccccc2)CC1 (stereo not drawn) | 9.13%
CCc1ccc(CC(C)NCC(O)c2ccccc2)cc1 (stereo not drawn) | 1.04%
O=C(/C=C/c1c(Cl)cccc1Cl)NC1CCC(CN2CCC(c3c[nH]c4ccccc34)CC2)CC1 (stereo not drawn) | 12.9% and 2.55%
CC(Cc1ccc(S(=O)(=O)N(C(C)C)C(C)C)cc1)NCC(O)c1cccc(C(F)(F)F)c1 (stereo not drawn) | 2.53%
CCN1CCC(N2CCC(n3c(C)nc4cc(C(F)(F)F)ccc43)CC2)CC1 | 3.12%
COc1ccc(C(=O)C2CC2CN2CC=C(c3c(C)[nH]c4ccccc34)CC2)cc1 (stereo not drawn) | 2.52%
Cc1cc(CN2CCN(CCOC(c3ccccc3)c3ccccc3)CC2)ccc1O | 13.2%
COc1ccc(OC)c(C=CC(=O)NC2CCC(CN3CCC(c4c[nH]c5ccccc45)CC3)CC2)c1 (stereo not drawn) | -0.24%
Cn1c(C2CC3CCC(C2)N3CC2CCC(NC(=O)/C=C/c3ccc(Cl)c(Cl)c3)CC2)nc2ccccc21 (stereo not drawn) | 3.19%
CCOC(=O)c1c(CN2CCN(C)CC2)n(Cc2ccccc2)c2cc(Br)c(O)cc12 | 16.7%
CCOc1ccc2nccc([C@@H](O)[C@@H]3C[C@@H]4CCN3C[C@@H]4CC)c2c1 | 1.71% and 3.63%
O=C(/C=C/c1ccc(Cl)c(Cl)c1)NCc1ccc(CN2CCC(c3c[nH]c4ccccc34)CC2)cc1 | 2.44%

Each molecule was assayed against Glucose transporter (Leishmania mexicana) (UniProt O61059) (assay: ST_JUDE_LEISH: Cytotoxicity at 2uM final concentration against transgenic Leishmania Mexicana promastigotes LmGT2 that are glucose transport deficient and complemented with the L. Mexicana glucose transporter 2. Activity is measured by DNA content using SYBR green in vitro).
Assay type: functional

Structure (SMILES) | inhibition
O=C(CC1CCCC1)N(CC1CCN(Cc2ccc(C(F)(F)F)cc2)CC1)c1ccc(N2CCOCC2)c(F)c1 | 14%
Cc1cccc(C(=O)Nc2ccnc(N(C)C3CCN(Cc4cccc(O)c4)CC3)c2)c1 | 3.85%
O=C(c1cc(C(F)(F)F)cc(C(F)(F)F)c1)N1CCC(CCN2CCC3(CC2)C(=O)NCN3c2ccccc2)CC1Cc1ccc(Cl)c(Cl)c1 (stereo not drawn) | 6.06%
O=C(CCc1ccco1)NC1CCN(CC2(c3ccc(Cl)cc3)CCC2)CC1 | 7.13%
O=C(/C=C/C=C/c1ccccc1)NC1CCC(CN2CCC(c3c[nH]c4ccccc34)CC2)CC1 (stereo not drawn) | 2.81%
COc1cccc(C(=O)C2CC2CN2CC=C(c3c[nH]c4cccc(Br)c34)CC2)c1 (stereo not drawn) | -0.34%
CC(=O)Nc1ccc(CN2CCC(N(C)c3cc(NC(=O)c4cccs4)ccn3)CC2)cc1 | -0.48%
COc1ccc(C(=O)C2CC2CN2CC=C(c3c[nH]c4ccc(OC)nc34)CC2)cc1 (stereo not drawn) | 2.37%
Cc1[nH]c2ccc([N+](=O)[O-])cc2c1C1=CCN(C)CC1 | 2.86%
Cc1nc2ccccc2n1C1CC2CCC(C1)N2Cc1nccn1-c1ccccc1 (stereo not drawn) | 2.15%
O=C(Nc1ccc(CN2CCC(c3c[nH]c4ccc(O)cc34)CC2)cc1)c1ccc(-c2ccccc2)cc1 | 5.18%
COC(=O)C(C)(C)c1ccc(CC(C)NCC(O)c2cccc(C(F)(F)F)c2)cc1 (stereo not drawn) | 9.96%
Cc1[nH]c2cc(Cl)ccc2c1C1=CCN(CCCCC2(C)C(=O)Nc3c(F)cccc32)CC1 (stereo not drawn) | 0.45%
S=C(NCC1CCCCC1)NC1CCC(CN2CCC(c3c[nH]c4ccccc34)CC2)CC1 (stereo not drawn) | 0.26%
Cc1ccc(-n2nc(C)c3c2NC(=O)CSC3c2ccsc2)cc1 (stereo not drawn) | 11%
CC1(C)CCCN(C(=O)Cc2ccc3c(c2)CCCC3)C1CN1CC=CC1 (stereo not drawn) | 8.93%
CC[C@H]1CN2CC[C@H]1C[C@@H]2[C@@H](OC(=O)c1ccc(Cl)cc1)c1ccnc2ccc(OC)cc12 | -1.41%
O=C(C=Cc1ccccc1C(F)(F)F)NC1CCC(CN2CCC(c3c[nH]c4ccccc34)CC2)CC1 (stereo not drawn) | 5.23% and 4.7%
CN1CC=C(c2csc3ccc(NC(=O)Nc4ccc(-c5ccncc5)c(Cl)c4)cc23)CC1 | 0.2%
Oc1ccc(CN2CCN(CCOC(c3ccccc3)c3ccccc3)CC2)cc1Cl | -1.69%

Structure (SMILES) | inhibition
CC[C@H]1CN2CC[C@@H]1C[C@H]2[C@H](O)c1cc(N2CCC(C(N)=O)CC2)nc2ccc(OC)cc12 | 8.43%
CCC(C)CN1CCC(N(C)c2cc(NC(=O)c3cccc(C)c3)ccn2)CC1 (stereo not drawn) | -0.14%
CC(Cc1ccc(OCCOc2ccccc2)cc1)NCC(O)c1cccc(Cl)c1 (stereo not drawn) | 1.19%
COc1cc(/C=C/C(=O)NC2CCC(CN3CCC(c4c[nH]c5ccccc45)CC3)CC2)ccc1O (stereo not drawn) | 1.02% and 1.53%
COC(=O)/C=C/c1ccc(CC(C)NCC(O)c2cccc(Br)c2)cc1 (stereo not drawn) | 0.91%
CC(Cc1ccc(OCCCCOc2ccccc2)cc1)NCCC1CCCN1C (stereo not drawn) | 103%
CN(C)c1cccc(CCNCCc2c[nH]c3ccc(Cl)cc23)c1 | 1.58%
Cc1[nH]c2ccccc2c1C1=CCN(CC2CC2C(=O)c2ccccc2)CC1 (stereo not drawn) | 8.4%
CCc1ccc(CC(C)NCC(O)c2ccccc2)cc1 (stereo not drawn) | 1.94%
O=C(/C=C/c1c(Cl)cccc1Cl)NC1CCC(CN2CCC(c3c[nH]c4ccccc34)CC2)CC1 (stereo not drawn) | 6.66% and 4.94%
CC(Cc1ccc(S(=O)(=O)N(C(C)C)C(C)C)cc1)NCC(O)c1cccc(C(F)(F)F)c1 (stereo not drawn) | 1.68%
CCN1CCC(N2CCC(n3c(C)nc4cc(C(F)(F)F)ccc43)CC2)CC1 | 4.4%
COc1ccc(C(=O)C2CC2CN2CC=C(c3c(C)[nH]c4ccccc34)CC2)cc1 (stereo not drawn) | 3.3%
Cc1cc(CN2CCN(CCOC(c3ccccc3)c3ccccc3)CC2)ccc1O | 13.6%
COc1ccc(OC)c(C=CC(=O)NC2CCC(CN3CCC(c4c[nH]c5ccccc45)CC3)CC2)c1 (stereo not drawn) | -0.07%
Cn1c(C2CC3CCC(C2)N3CC2CCC(NC(=O)/C=C/c3ccc(Cl)c(Cl)c3)CC2)nc2ccccc21 (stereo not drawn) | 2.69%
CCOC(=O)c1c(CN2CCN(C)CC2)n(Cc2ccccc2)c2cc(Br)c(O)cc12 | 12.7%
CCOc1ccc2nccc([C@@H](O)[C@@H]3C[C@@H]4CCN3C[C@@H]4CC)c2c1 | 3.59% and -0.94%
O=C(/C=C/c1ccc(Cl)c(Cl)c1)NCc1ccc(CN2CCC(c3c[nH]c4ccccc34)CC2)cc1 | 0.41%
